Where “and” joins values, the source holds several entries; their conditions need not be identical. Equal values may be shown once. Results filed as inconclusive are left out. Entries that show only a call come without a potency. Calls of active or inactive are those of the source. Unless noted, calls follow the shape of the dose curve; as a rule, active = well fitted curve in the direction sought with a large enough effect in the repeat runs; inconclusive = weak or mixed curves; inactive = no such curve, though single readings can be large; an effect the other way counts as inactive or inconclusive.
What was measured:
[1] = A CellTox Green Cytotoxicity Assay to monitor cytotoxicity in HepG2 cells - 32 hour (AID 1224883); also: nearly all actives have a fitted effect of over 50% in size; also: potency is read from the fitted curve at half-maximal effect
Procedure, shortened: (§1)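 HepG2, 600 cells/well premixed w/ CellTox Green; 5 h settle, 37 C/5% CO2; pintool cpd add (DMSO); 37 C, 40 h; fluorescence read at 0, 8, 16, 24, 32, 40 h.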

[2] = A CellTox Green Cytotoxicity Assay to monitor cytotoxicity in HEK293 cells - 8 hour (AID 1224884); also: nearly all actives have a fitted effect of over 35% in size; also: potency is read from the fitted curve at half-maximal effect
Procedure, shortened: (§2)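 Read-out: fluorescence of a cell-impermeant cyanine dye staining DNA of dead cells, proportional to cytotoxicity. HEK293, 600 cells/well with reagent, compound (23 nL DMSO) added after 5 h; reads at 0, 8, 16, 24, 32, 40 h.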

[3] = qHTS RealTime-Glo MT Cell Viability Assay in HepG2 cells - 16 hour (AID 1224885); also: nearly all actives have a fitted effect of over 50% in size; also: potency is read from the fitted curve at half-maximal effect
Procedure, shortened: (§3)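 Viability was tracked continuously by NanoLuc luminescence from prosubstrate reduced by living HepG2 cells, at successive time points over 40 h of compound exposure. Cells with reagent were preincubated 5 h at 37 °C before compound addition.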

[4] = qHTS RealTime-Glo MT Cell Viability Assay in HEK293 cells - 8 hour (AID 1224887); also: nearly all actives have a fitted effect of over 50% in size; also: potency is read from the fitted curve at half-maximal effect
Procedure, shortened: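 Luminescence readout at each listed time point; HEK293, 600 cells/well, RealTime-Glo MT reagent added with cells; compounds pinned (23 nL in DMSO) after 5 h at 37 C; continuous culture at 37 C.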

[5] = A CellTox Green Cytotoxicity Assay to monitor cytotoxicity in HEK293 cells - 16 hour (AID 1224888); also: nearly all actives have a fitted effect of over 35% in size; also: potency is read from the fitted curve at half-maximal effect
Procedure, shortened: as §2

[6] = qHTS RealTime-Glo MT Cell Viability Assay in HepG2 cells - 0 hour (AID 1224889); also: nearly all actives have a fitted effect of over 50% in size
Procedure, shortened: as §3

[7] = A CellTox Green Cytotoxicity Assay to monitor cytotoxicity in HepG2 cells - 8 hour (AID 1224890); also: nearly all actives have a fitted effect of over 45% in size; also: potency is read from the fitted curve at half-maximal effect
Procedure, shortened: as §1

[8] = qHTS assay to identify small molecule antagonists of the estrogen receptor alpha (ER-alpha) signaling pathway using the BG1 cell line in the presence of 0.1 nM 17-beta-estradiol - cell viability counter screen (AID 1259241); also: nearly all actives have a fitted effect of over 40% in size; also: potency is read from the fitted curve at half-maximal effect
Procedure, shortened: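 The cell line endogenously expresses full-length ER-alpha and carries four EREs driving luciferase. Cells are cultured 5 days hormone-free, treated 22 hr with compounds and 0.1 nM estradiol, then viability is read by fluorescence.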

[9] = qHTS assay to identify small molecule antagonists of the androgen receptor (AR) signaling pathway using the MDA cell line in the presence of 0.5 nM R1881 - cell viability counter screen (AID 1259242); also: nearly all actives have a fitted effect of over 45% in size; also: potency is read from the fitted curve at half-maximal effect
Procedure, shortened: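 Live-cell protease fluorescence, CellTiter-Fluor, 30 min at 37C. Cells: MDA-kb2, 3,000/well, preincubated 5 hr. Compounds plus 0.5 nM R1881 final, 16 hr, 37C, 0% CO2.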

[10] = molecular target: Estrogen receptor (Homo sapiens) (UniProt P03372); test: qHTS assay to identify small molecule antagonists of the estrogen receptor alpha (ER-alpha) signaling pathway using the BG1 cell line in the presence of 0.1 nM 17-beta-estradiol (AID 1259244); also: nearly all actives have a fitted effect of over 50% in size; also: potency is read from the fitted curve at half-maximal effect
Procedure, shortened: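 Luminescence after ONE-Glo (30 min, room temperature) measured ERE-luciferase activity in VM7Luc4E2 cells treated 22 h with compound and 0.1 nM final 17beta-estradiol as stimulator.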

[11] = qHTS assay to identify small molecule HDAC inhibitors - cell viability counter screen (AID 1259365)
Procedure, shortened: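 Viability readout: CellTiter-Glo luminescence. Wild-type HCT-116 cells, 2hr compound treatment following overnight attachment at 37 C.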

[12] = qHTS assay to identify small molecule agonists of the sonic hedgehog signaling (Shh) pathway - cell viability counter screen (AID 1259366); also: nearly all actives have a fitted effect of over 50% in size; also: potency is read from the fitted curve at half-maximal effect
Procedure, shortened: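 Viability measured fluorometrically (CellTiter-Fluor, 1hr, 37C) in 3T3 Gli1-Luc reporter cells after 23hr compound exposure within a 24hr incubation at 37C/5% CO2.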

[13] = qHTS assay to identify small molecule antagonists of the sonic hedgehog signaling (Shh) pathway - cell viability counter screen (AID 1259367); also: nearly all actives have a fitted effect of over 55% in size; also: potency is read from the fitted curve at half-maximal effect
Procedure, shortened: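 Tox21 library chemicals were tested on a Gli1-Luc NIH/3T3 clone (2,000 cells/well) stimulated by conditioned medium; viability was quantified as fluorescence from CellTiter-Fluor reagent added at 23 hr.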

[14] = qHTS assay to identify small molecule agonists of the sonic hedgehog signaling (Shh) pathway (AID 1259368; calls by dose curve; also: nearly all actives have a fitted effect of over 15% in size; also: potency is read from the fitted curve at half-maximal effect)
Procedure, shortened: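 Read-out: firefly luciferase luminescence from a Gli1 response element reporter stably integrated in NIH/3T3-derived 3T3Gli1-Luc cells, measured 30 min at room temperature after reagent addition. Compound exposure lasted 24 hr at 37 C, 5% CO2.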

[15] = qHTS assay to identify small molecule antagonists of the sonic hedgehog signaling (Shh) pathway (AID 1259369; calls by dose curve; also: nearly all actives have a fitted effect of over 45% in size; also: potency is read from the fitted curve at half-maximal effect)
Procedure, shortened: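 Luminescence readout: firefly Luc under Gli1 response element in 3T3Gli1-Luc cells (NIH/3T3 clone). Antagonist mode, stimulation by conditioned medium; compound exposure 24hr at 37 C, 5% CO2.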

[16] = qHTS assay to identify small molecule phospholipidosis (PLD) inducers (AID 1259344; active = well fitted curve in the direction sought with a large enough effect; an effect the other way counts as inactive or inconclusive)
Procedure, shortened: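 Image-based: LipidTOX Red pit count/intensity per well and per cell; HepG2, 24 h compound at 37 C, PFA fixation, Hoechst counterstain.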

[17] = qHTS RealTime-Glo MT Cell Viability Assay in HEK293 cells - 24 hour (AID 1224886); also: nearly all actives have a fitted effect of over 50% in size; also: potency is read from the fitted curve at half-maximal effect
Procedure, shortened: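 Viability tracked continuously by luminescence as live cells reduce a prosubstrate for NanoLuc; HEK293 cells preincubated 5 h, compound-treated at 37 C, and read at 0, 8, 16, 24, 32 and 40 h.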

[18] = qHTS assay to identify small molecule HDAC inhibitors (AID 1259364); also: potency is read from the fitted curve at half-maximal effect;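 also: wild-type HCT-116 cells with endogenous class I/II HDAC activity; nearly all actives have a fitted effect of over 45% in size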
Procedure, shortened: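 HCT-116 (wild type), 1,500 cells/well, overnight; compound 2 hr 37C 5% CO2; HDAC-Glo I/II reagent 30 min RT; luminescence readout.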

[19] = molecular target: Estrogen receptor beta (Homo sapiens) (UniProt Q92731); test: qHTS assay to identify small molecule agonists of the estrogen receptor beta (ER-beta) signaling pathway (AID 1259377; active = well fitted activation curve with a large enough effect in the signal ratio in the repeat runs, not every such curve was filed as active; the % refers to the signal ratio)
Procedure, shortened: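 A UAS-controlled beta-lactamase reporter in ER-beta-UAS-bla HEK293T cells reports receptor activation. Compounds act for 16 hr at 37C in 2% charcoal-stripped serum, and a FRET substrate is read by fluorescence after 2 hours.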

[20] = molecular target: Androgen receptor (Homo sapiens) (UniProt P10275); test: qHTS assay to identify small molecule antagonists of the androgen receptor (AR) signaling pathway using the MDA cell line in the presence of 0.5 nM R1881 (AID 1259243); also: nearly all actives have a fitted effect of over 50% in size; also: potency is read from the fitted curve at half-maximal effect
Procedure, shortened: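 MDA-kb2, MMTV-luc (AR/GR elements); 3,000 cells/well; cpd + 0.5 nM R1881 final; 16 hr 37C, 0% CO2; ONE-Glo 30 min RT; luminescence.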

Chain of Androgen receptor (Homo sapiens) (P10275 whole entry, looked up): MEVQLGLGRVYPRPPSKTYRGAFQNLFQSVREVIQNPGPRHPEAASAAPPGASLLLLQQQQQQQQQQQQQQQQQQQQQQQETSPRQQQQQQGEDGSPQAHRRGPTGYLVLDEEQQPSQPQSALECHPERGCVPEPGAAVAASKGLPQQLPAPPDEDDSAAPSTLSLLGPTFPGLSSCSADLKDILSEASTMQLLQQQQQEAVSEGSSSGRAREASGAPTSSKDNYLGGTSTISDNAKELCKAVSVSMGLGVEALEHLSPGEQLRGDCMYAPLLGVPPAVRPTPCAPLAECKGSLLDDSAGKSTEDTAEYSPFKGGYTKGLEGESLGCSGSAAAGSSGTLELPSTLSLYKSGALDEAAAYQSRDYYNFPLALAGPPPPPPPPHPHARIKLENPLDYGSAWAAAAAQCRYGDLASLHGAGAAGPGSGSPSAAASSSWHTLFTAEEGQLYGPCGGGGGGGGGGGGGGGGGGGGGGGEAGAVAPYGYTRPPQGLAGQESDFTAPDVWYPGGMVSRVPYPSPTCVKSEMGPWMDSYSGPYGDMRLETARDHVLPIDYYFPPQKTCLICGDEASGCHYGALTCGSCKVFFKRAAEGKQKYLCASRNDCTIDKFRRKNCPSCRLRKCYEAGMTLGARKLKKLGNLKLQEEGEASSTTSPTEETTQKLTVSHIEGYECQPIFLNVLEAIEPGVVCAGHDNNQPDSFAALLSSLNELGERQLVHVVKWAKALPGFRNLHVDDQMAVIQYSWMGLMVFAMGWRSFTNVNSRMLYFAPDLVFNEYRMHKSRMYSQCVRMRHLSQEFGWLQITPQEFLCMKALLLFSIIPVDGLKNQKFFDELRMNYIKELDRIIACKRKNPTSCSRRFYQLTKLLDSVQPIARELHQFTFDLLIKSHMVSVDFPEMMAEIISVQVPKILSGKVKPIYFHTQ
Chain of Estrogen receptor (Homo sapiens) (P03372 whole entry, looked up): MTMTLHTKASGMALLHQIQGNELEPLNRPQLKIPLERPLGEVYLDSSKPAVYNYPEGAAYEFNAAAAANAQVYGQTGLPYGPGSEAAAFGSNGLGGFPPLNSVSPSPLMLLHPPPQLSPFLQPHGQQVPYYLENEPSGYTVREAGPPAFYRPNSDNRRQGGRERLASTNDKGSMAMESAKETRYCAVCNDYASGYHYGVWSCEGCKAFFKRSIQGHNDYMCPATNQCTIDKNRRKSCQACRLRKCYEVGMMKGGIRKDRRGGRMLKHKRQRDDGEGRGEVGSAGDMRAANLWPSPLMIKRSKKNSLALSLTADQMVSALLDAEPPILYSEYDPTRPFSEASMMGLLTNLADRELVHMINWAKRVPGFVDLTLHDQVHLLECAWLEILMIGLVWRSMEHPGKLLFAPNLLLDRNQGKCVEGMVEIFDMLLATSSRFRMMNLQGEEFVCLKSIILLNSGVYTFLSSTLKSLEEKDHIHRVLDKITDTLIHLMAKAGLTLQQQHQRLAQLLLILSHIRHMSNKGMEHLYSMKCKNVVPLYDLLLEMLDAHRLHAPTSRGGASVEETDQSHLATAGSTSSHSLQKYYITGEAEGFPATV
Chain of Estrogen receptor beta (Homo sapiens) (Q92731 whole entry, looked up): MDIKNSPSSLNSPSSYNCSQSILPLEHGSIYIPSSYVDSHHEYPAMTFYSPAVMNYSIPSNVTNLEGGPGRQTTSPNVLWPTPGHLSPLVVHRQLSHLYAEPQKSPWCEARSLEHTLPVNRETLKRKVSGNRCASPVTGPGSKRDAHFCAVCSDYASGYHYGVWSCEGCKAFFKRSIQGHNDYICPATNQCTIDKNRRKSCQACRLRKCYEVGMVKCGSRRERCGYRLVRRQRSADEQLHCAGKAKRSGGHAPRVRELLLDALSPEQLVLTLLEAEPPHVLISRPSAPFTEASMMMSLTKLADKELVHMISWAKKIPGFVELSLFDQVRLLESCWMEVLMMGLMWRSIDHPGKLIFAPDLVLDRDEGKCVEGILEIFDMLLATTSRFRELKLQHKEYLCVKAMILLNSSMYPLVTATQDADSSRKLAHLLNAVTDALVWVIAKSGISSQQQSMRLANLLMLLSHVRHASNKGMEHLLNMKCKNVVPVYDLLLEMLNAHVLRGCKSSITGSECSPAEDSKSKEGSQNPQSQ

Row | SMILES | Potency [1] | Potency [2] | Potency [3] | Potency [4] | Potency [5] | Potency [6] | Potency [7] | Potency [8] | Potency [9] | Potency [10] | Potency [11] | Potency [12] | Potency [13] | Potency [14] | Potency [15] | Potency [16] | Potency [17] | Potency [18] | Potency [19] | Potency [20]
1 | COP(=O)(OC)SCn1c(=O)oc2cc(Cl)cnc21 | inactive | inactive | inactive | inactive | inactive | inactive | inactive | inactive | inactive | inactive | inactive | inactive | inactive | inactive | inactive | – | – | – | – | –
2 | CC[C@H]1C[C@@H]2C[C@H]3c4[nH]c5ccc(OC)cc5c4CCN(C2)[C@@H]13 | 54 µM (active) | inactive | inactive | inactive | inactive | inactive | inactive | – | – | – | inactive | 53.5 µM (active) | 60.1 µM (active) | – | 12 µM (active) | inactive | – | – | – | –
3 | O=C1c2ccccc2C(=O)C1C(=O)C(c1ccccc1)c1ccc(Cl)cc1 (stereo unspecified) | 54.9 µM (active) | – | inactive | inactive | – | – | 49 µM (active) | – | inactive | 27.3 µM (active) | – | inactive | inactive | inactive | 54.5 µM (active) | – | inactive | inactive | – | –
4 | CC1(C)CN=C(NN=C(/C=C/c2ccc(C(F)(F)F)cc2)/C=C/c2ccc(C(F)(F)F)cc2)NC1 | 17.4 µM (active) | – | 19.5 µM (active) | – | – | – | 34.7 µM (active) | 61.1 µM (active) | 24.3 µM (active) | 48.6 µM (active) | inactive | 19.3 µM (active) | 17.2 µM (active) | inactive | 6.86 µM (active) | – | 43.6 µM (active) | inactive | – | –
5 | c1ccc(Nc2ccc3ccccc3c2)cc1 | 48.7 µM (active) | inactive | – | – | inactive | inactive | inactive | inactive | inactive | inactive | inactive | inactive | inactive | inactive | inactive | – | – | – | inactive | –
6 | Oc1ccc2ccc3cccc4ccc1c2c34 | 54.9 µM (active) | – | 49 µM (active) | 13.8 µM (active) | – | inactive | – | inactive | inactive | – | inactive | inactive | inactive | inactive | – | – | 15.5 µM (active) | – | inactive | –
7 | CC(C)C1CCC(Cc2ccc(Cl)cc2)C1(O)Cn1cncn1 (stereo unspecified) | 43.2 µM (active) | – | 34.3 µM (active) | 13.7 µM (active) | inactive | inactive | 54.4 µM (active) | inactive | – | 48.1 µM (active) | – | 48.1 µM (active) | 53.9 µM (active) | inactive | 17.1 µM (active) | – | 12.2 µM (active) | inactive | inactive | –
8 | COc1cccc2c1C(=O)c1c(O)c3c(c(O)c1C2=O)C[C@@](O)(C(=O)CO)CC3OC1CC(N2CCOC(OC)C2)C(O)C(C)O1 (stereo partly specified) | 0.0425 µM (active) | inactive | – | – | inactive | inactive | 21.3 µM (active) | 13.3 µM (active) | – | 0.15 µM (active) | inactive | 0.237 µM (active) | – | inactive | 0.0067 µM (active) | – | 0.0535 µM (active) | – | inactive | 0.119 µM (active)
9 | CCCCCCCCc1ccc(O)cc1 | 42.7 µM (active) | 43.9 µM (active) | – | 6.76 µM (active) | – | inactive | 17.5 µM (active) | – | – | – | inactive | – | inactive | inactive | – | inactive | 4.93 µM (active) | – | – | –
10 | C[C@@H]1O[C@@H](O[C@H]2C[C@@H](O)[C@]3(CO)[C@H]4[C@H](O)C[C@]5(C)[C@@H](C6=CC(=O)OC6)CC[C@]5(O)[C@@H]4CC[C@]3(O)C2)[C@H](O)[C@H](O)[C@H]1O | inactive | inactive | – | – | inactive | – | inactive | inactive | inactive | inactive | inactive | inactive | – | inactive | inactive | inactive | – | inactive | – | inactive
11 | ClC1=C(Cl)C2(Cl)C3C(Cl)C=CC3C1(Cl)C2(Cl)Cl (stereo unspecified) | 54.9 µM (active) | 55.2 µM (active) and 49 µM (active) | – | 43.8 µM (active) and 43.6 µM (active) | 55.2 µM (active) and 49 µM (active) | inactive | – | – | inactive | inactive | inactive | inactive | inactive | inactive | – | – | 43.8 µM (active) and 49 µM (active) | inactive | inactive | –
12 | O=[N+]([O-])c1ccc2ccc3cccc4ccc1c2c34 | inactive | – | inactive | inactive | – | inactive | inactive | – | inactive | – | inactive | inactive | inactive | inactive | inactive | – | inactive | – | – | 0.863 µM (active)
13 | N#CCCC(Br)(C#N)CBr (stereo unspecified) | 30.9 µM (active) | – | 38.9 µM (active) | 49 µM (active) | 54.9 µM (active) | inactive | 54.9 µM (active) | inactive | – | inactive | inactive | 27.3 µM (active) | 27.3 µM (active) | inactive | 21.7 µM (active) | – | 24.5 µM (active) | – | inactive | –
14 | CN(C)c1ccc(N=Nc2ccccc2)cc1 | inactive | – | inactive | – | – | inactive | inactive | 54.5 µM (active) | – | – | inactive | 27.3 µM (active) | – | 1.72 µM (active) | inactive | – | – | 4.33 µM (active) | – | –
15 | CCCCCCCCCCCCCCCC[n+]1ccccc1 | 15.5 µM (active) [middle of 4 runs] | 49 µM (active) [middle of 4 runs] | – | 45.7 µM (active) and 54.9 µM (active) and 54.2 µM (active) | 49 µM (active) [middle of 4 runs] | inactive | 49 µM (active) and 48.3 µM (active) and 16.9 µM (active) | – | 32 µM (active) and 24.3 µM (active) and 26.9 µM (active) | – | inactive | 60.3 µM (active) [middle of 4 runs] | – | inactive | 508 nM (active) and 30.6 nM (active) and 21.4 nM (active) | – | 9.52 µM (active) [middle of 4 runs] | inactive | – | –

— PubChem BioAssay (Tox21)
